The text below walks through data of PubChem BioAssay AID1347416 (National Center for Advancing Translational Sciences (NCATS), 2020).

In all, about 4,100 compounds went through this assay and about 1,600 (39%) were called active. Roughly 25% stayed inconclusive and do not appear here. Some of the results follow. A number with no mark means an inactive call. The call rests on the fitted dose curve; in most records, active means well fitted inhibition curve with a large enough effect; inconclusive means small, poorly fitted or top-dose-only effect; inactive means no such curve, though single readings can be large or run the other way.
On the % scale 0 is the no-effect control and ±100 the full control effect; potency means the concentration at half of the fitted maximal effect.

This experiment can be described thus: qHTS Validation assay for Inhibitors of Plasmodium falciparum Dd2 growth in vitro. Further: nearly all actives have a fitted effect of over 70% in size. As to conditions: P. falciparum Dd2 in RBCs, SYBR Green growth, 72 h; series mostly up to 28.7 µM; activity change, negative = inhibition: at the top concentration. The method, boiled down:
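P. falciparum Dd2-infected red blood cells (2.5% hematocrit, 0.3% parasitemia) grown 72 h at 37 °C under 5% O2 with compounds in a titration, 29 uM to 0.5 nM final. Growth read as SYBR Green-1 fluorescence after ~16 h lysis; artesunate 300 nM as positive control.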
Background: Quantitative high-throughput screening tests each substance at several concentrations.
`Cc1cnc(C2CCC2)n1C1CCCN(C(=O)CCCc2ccccc2)C1` (configuration not stated): the Potency is 15 µM (active).

Turning to `COc1ccc(-c2cc3c(=O)n(CCNC(=O)c4ccc(OC)nc4)ccn3n2)cc1`, the “activity change, negative = inhibition” value is -14.6%.

With `O=S(=O)(c1ccc(F)cc1)N1CCN(C(=S)NC2CC2)CC1`, the Potency was 3.35 µM (active).

As for `COc1cc2c(cc1OC)CN(c1ccc3ccccc3n1)CC2`, the “activity change, negative = inhibition” value was -25.5%.

Turning to `CCOc1ccc(C2=C(C(C)=O)Sc3nnc(C)n3N2C(C)=O)cc1`, the Potency was 5.31 µM (active).

`COc1ccc(Nc2cc(O)c3ncccc3c2)cc1`: the Potency was 0.75 µM (active).

Turning to `CC1CCN(C(=O)CSc2nnc3c(n2)[nH]c2ccc(F)cc23)CC1`, the “activity change, negative = inhibition” value is -11.3%.

On to `CCCCOC(=O)N1CCC(N2CCCC(C(=O)N3CCOCC3)C2)CC1` (configuration not stated), for which the “activity change, negative = inhibition” value is 35%.

Consider `CCOc1ccc(/C=C/C(=O)Nc2ccc3nc(N(CC)CC)cc(C)c3c2)cc1OC`, for which the Potency is 1.88 µM (active).

Consider `CC1(CNc2ccccc2)COc2ccc(C(=O)NCc3cccc(F)c3)cc2N1` (configuration not stated), for which the “activity change, negative = inhibition” value is -24.8% [at 43.1 µM].

Take `CCOC(=O)N1CCc2c(sc3c2c(=O)n(-c2ccccc2C(F)(F)F)c(=O)n3Cc2ccccc2C)C1`: the Potency is 13.3 µM (active).

With `CC(C)Sc1nc2sc3c(c2c(=O)n1Cc1ccccc1)CCCC3`, the “activity change, negative = inhibition” value is -20%.

For the compound `COc1ccc(C2=CC(c3ccc(F)cc3)n3ncc(C(=O)Nc4ccc(C)cc4)c3N2)cc1` (configuration not stated), the Potency is 2.37 µM (active).

`Cc1cc(NC2C3CC4CC(C3)CC2C4)n2nnnc2n1` (configuration not stated): the “activity change, negative = inhibition” value is -20.8%.

`CCN(CCCNC(=O)c1nn(-c2ccc(OC)c(Cl)c2)c(=O)c2c1c1ccccc1n2C)c1cccc(C)c1`: the Potency is 15 µM (active).

With `Cc1ccc2oc(-c3cccc(NC(=O)c4cccc5c(Cl)cccc45)c3)nc2c1`, the “activity change, negative = inhibition” value is 31.7%.

With `CCOC(=O)c1c(C)[nH]c(C(=O)CSc2nnc(C3CC3)n2N)c1C`, the Potency was 1.5 µM (active).

Consider `O=C(c1cccs1)N1CCC(O)(c2ccccc2)[C@H](N2CCCC2)C1` (some centres not stated), for which the Potency was 9.44 µM (active).

In the case of `C=C(C)COc1ccc(-c2[nH]ncc2-c2ccc(OC)c(OC)c2)c(O)c1`, the Potency was 6.68 µM (active).

On to `Cn1cc(C(=O)NCCN2CCN(c3cccc(Cl)c3)CC2)c2c3ccccc3n(C)c2c1=O`, for which the Potency is 4.73 µM (active).

With `CC(C)c1nc2c(c(-c3ccc(O)cc3)n1)CCN(Cc1ccc(OC(F)(F)F)cc1)CC2`, the Potency is 2.99 µM (active).

As to `Cc1cccc(-c2nnc(SCC(=O)NC3CC3)n2C)c1`, the “activity change, negative = inhibition” value was 83.7%.

As to `CCc1c(C)c2ccc(O)c(CN3CCN(c4ccccc4)CC3)c2oc1=O`, the Potency is 2.37 µM (active).

For `O=C(NNc1nc(-c2ccc(Br)cc2)cs1)c1ccco1`, the Potency was 5.31 µM (active).

With `CC(C)CN1C(=O)CO[C@H](c2ccc(NC(=O)C3CCCC3)cc2)[C@H]1CO`, the “activity change, negative = inhibition” value is 36.8% [at 43.1 µM].

As for `COCCNC(=O)[C@H]1C[C@H](Oc2ccccc2)CN1C(=O)c1ccccc1OC`, the “activity change, negative = inhibition” value is 14.8%.

For `O=C(c1ccccc1)N1CCC(N(Cc2cccnc2)C2CCOCC2)CC1`, the “activity change, negative = inhibition” value is 9.55%.

`Cc1cc(C(=O)CN2C(=O)NC(c3ccccc3)(c3ccccc3)C2=O)c(C)n1Cc1ccco1`: the Potency is 8.41 µM (active).

With `CCN(CC)CCNC(=O)C1CCCN(S(=O)(=O)c2ccccc2)CCC(=O)NCC1` (configuration not stated), the “activity change, negative = inhibition” value is 5.63%.

Turning to `O=C1NC2(CCN(Cc3ccc(C(F)(F)F)cc3)CC2)COc2ccccc21`, the Potency was 8.41 µM (active).

Turning to `Cc1ccc(-n2ncc3c(NCc4ccco4)ncnc32)cc1C`, the Potency is 15 µM (active).

Take `COc1ccc(-n2ccnc2SCC(=O)NO)cc1`: the “activity change, negative = inhibition” value is 0.591%.

Take `O=C(CSc1nc(Nc2ccccc2)nc(N2CCOCC2)n1)Nc1cc(Cl)ccc1O`: the Potency is 2.37 µM (active).

Take `CC(C)N1C(=S)N(Cc2ccco2)C(=O)C1CC(=O)Nc1ccccc1` (configuration not stated): the Potency is 1.68 µM (active).

Turning to `Cc1ccccc1Nc1cc(C)c2c(O)cccc2n1`, the Potency is 5.31 µM (active).

For `O=C(Nc1sc2c(c1C(=O)NCc1ccco1)CCCC2)c1cc(=O)c2ccccc2o1`, the Potency is 10.6 µM (active).

As to `CN(C)CCN1C(=O)c2oc3ccc(Cl)cc3c(=O)c2C1c1cccc(Br)c1` (configuration not stated), the Potency was 0.531 µM (active).

As to `CC(Oc1ccccc1)C(=O)Nc1nc(-c2ccccn2)cs1` (configuration not stated), the Potency was 8.41 µM (active).

Consider `O=C(c1ccc([N+](=O)[O-])o1)N1CCN(c2nc3c(Cl)cccc3s2)CC1`, for which the Potency was 4.22 µM (active).

Turning to `CCOC(=O)c1ccc2c(c1)N(CC(=O)N(C)c1ccccc1)C(=O)c1ccccc1S2`, the Potency was 10.6 µM (active).

`COc1ccc(OC)c(CNC(=O)C2CCN(c3ncnc4c3nc3n4CCCCC3)CC2)c1`: the “activity change, negative = inhibition” value is 0%.

In the case of `COc1cccc(N2CCN(c3nc(C(=O)NCc4cccc(C)c4)cs3)CC2)c1`, the “activity change, negative = inhibition” value was 16.3%.

As for `COc1cccc(C(=O)N2CCc3nc(C4CC4)nc(-c4ccc(Cl)cc4)c3C2)c1`, the “activity change, negative = inhibition” value was -28.7%.

As for `CCC(=O)C1=C(c2cccc([N+](=O)[O-])c2)N(C(=O)CC)n2c(nnc2C2CCCCC2)S1`, the Potency is 1.88 µM (active).

Take `COc1ccc(-c2noc(-c3cccn3CC(=O)Nc3ccccc3F)n2)cc1F`: the Potency is 4.22 µM (active).

Turning to `CCOC(=O)C1CCN(C(=O)c2c(C)oc3c2C(=O)c2ccccc2C3=O)CC1`, the Potency was 0.531 µM (active).

On to `COc1ccc2c(c1)c(CN1CCCCCCN(C)C(=O)[C@@H]3CCC[C@@H]31)cn2C`, for which the Potency was 15 µM (active).

Consider `CC1=C[C@@H](CN2CCC[C@H]2CO)[C@H](C(C)C)C[C@H]1Cc1nnc(-c2ccc(N(C)C)cc2)o1`, for which the Potency was 13.3 µM (active).

Regarding `O=C(c1ccccc1F)N1CCC2(CC1)COc1ccccc1CN2`, the Potency is 4.33 µM (active).

For the compound `COc1cccc(OC)c1CN1CCC2(CC1)CC(O)CCO2` (configuration not stated), the “activity change, negative = inhibition” value was -0.9%.

Turning to `CC1(C)C(=O)N(Cc2ccccc2)[C@H]2CN(CC3CCOCC3)C[C@@H]2[S+]1(=O)[O-]`, the “activity change, negative = inhibition” value is 7.69% [at 43.1 µM].

On to `CCOc1ccc(-n2c(SCC(N)=O)nc3sc4c(c3c2=O)CCN(C)C4)cc1`, for which the Potency is 15 µM (active).

Consider `Oc1ccc(-c2ccc(-c3nc(CCc4ccccc4)no3)cn2)cc1`, for which the “activity change, negative = inhibition” value is 0%.

Consider `CCN(C(=O)c1cc2cc(Br)cc(OC)c2oc1=O)c1ccccc1`, for which the “activity change, negative = inhibition” value was 4.88%.

Take `Oc1cc(NCc2ccc(F)cc2)cc2cccnc12`: the Potency is 4.73 µM (active).

`O=C(CSc1nc(-c2ccccc2)no1)N1CCN(c2ccc(F)cc2)CC1`: the Potency was 4.22 µM (active).

As for `Cc1noc(-c2cccc(OC3CN(S(=O)(=O)c4cn(C)cn4)C3)c2)n1`, the “activity change, negative = inhibition” value is 38.6%.

As for `CNC(=O)[C@@H]1C[C@H](Oc2cccnc2)CN1S(=O)(=O)c1ccc2c(c1)CCC2`, the “activity change, negative = inhibition” value is 10.2%.

As to `Cc1ccc(-c2ccc(=O)n(CC(=O)Nc3ccc(C(C)C)cc3)n2)cc1`, the “activity change, negative = inhibition” value was 20.7%.

Turning to `Cc1ccc(C2Cn3cnc(C(=O)N4CCC(C(=O)NCc5ccco5)CC4)c3CO2)cc1` (configuration not stated), the “activity change, negative = inhibition” value was -7.92%.

`O=C(c1ccsc1)N1CCN(c2nnc3ccc(C(F)(F)F)cn23)CC1`: the “activity change, negative = inhibition” value is -20.5%.

On to `O=C(CN1CCN(S(=O)(=O)c2cccs2)CC1)NCC1CCCCC1`, for which the “activity change, negative = inhibition” value was 7.52%.
